Data from the supplement of paper PMC10849652.
About 7,900 targets were measured; listed, in parts, are those with a hit and a random draw of the rest. About 0.6% of all pairs of compound and target were hits. Values without a mark were called inactive.

Chain of UniProt P40425 (P40425 whole entry, looked up): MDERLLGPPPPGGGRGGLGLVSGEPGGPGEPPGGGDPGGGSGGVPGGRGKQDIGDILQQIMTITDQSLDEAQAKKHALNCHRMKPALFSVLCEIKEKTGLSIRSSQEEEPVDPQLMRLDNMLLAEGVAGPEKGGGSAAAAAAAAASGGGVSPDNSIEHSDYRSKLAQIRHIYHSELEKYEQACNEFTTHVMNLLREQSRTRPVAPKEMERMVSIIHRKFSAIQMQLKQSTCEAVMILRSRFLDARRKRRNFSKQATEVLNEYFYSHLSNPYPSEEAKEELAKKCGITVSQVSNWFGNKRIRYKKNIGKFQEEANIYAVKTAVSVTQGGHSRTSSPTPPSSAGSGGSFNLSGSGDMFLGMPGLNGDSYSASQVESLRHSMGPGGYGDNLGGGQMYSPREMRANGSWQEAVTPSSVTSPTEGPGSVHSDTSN
Chain of UniProt Q7RTV0 (Q7RTV0 whole entry, looked up): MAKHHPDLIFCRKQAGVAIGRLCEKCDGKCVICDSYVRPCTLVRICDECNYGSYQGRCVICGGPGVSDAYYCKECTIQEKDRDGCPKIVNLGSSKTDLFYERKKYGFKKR
Chain of UniProt P17980 (P17980 whole entry, looked up): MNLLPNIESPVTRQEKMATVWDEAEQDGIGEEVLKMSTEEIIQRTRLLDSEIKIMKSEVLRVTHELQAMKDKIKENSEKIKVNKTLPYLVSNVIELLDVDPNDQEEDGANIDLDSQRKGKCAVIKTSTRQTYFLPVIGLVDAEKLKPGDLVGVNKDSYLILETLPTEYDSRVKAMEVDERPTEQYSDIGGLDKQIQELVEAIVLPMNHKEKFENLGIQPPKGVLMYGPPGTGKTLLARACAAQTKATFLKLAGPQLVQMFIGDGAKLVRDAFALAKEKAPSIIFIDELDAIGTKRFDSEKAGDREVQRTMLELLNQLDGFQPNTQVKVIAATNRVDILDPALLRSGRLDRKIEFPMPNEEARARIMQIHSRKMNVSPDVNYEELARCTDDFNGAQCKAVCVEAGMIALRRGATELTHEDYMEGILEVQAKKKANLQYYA
Chain of UniProt Q99575 (Q99575 whole entry, looked up): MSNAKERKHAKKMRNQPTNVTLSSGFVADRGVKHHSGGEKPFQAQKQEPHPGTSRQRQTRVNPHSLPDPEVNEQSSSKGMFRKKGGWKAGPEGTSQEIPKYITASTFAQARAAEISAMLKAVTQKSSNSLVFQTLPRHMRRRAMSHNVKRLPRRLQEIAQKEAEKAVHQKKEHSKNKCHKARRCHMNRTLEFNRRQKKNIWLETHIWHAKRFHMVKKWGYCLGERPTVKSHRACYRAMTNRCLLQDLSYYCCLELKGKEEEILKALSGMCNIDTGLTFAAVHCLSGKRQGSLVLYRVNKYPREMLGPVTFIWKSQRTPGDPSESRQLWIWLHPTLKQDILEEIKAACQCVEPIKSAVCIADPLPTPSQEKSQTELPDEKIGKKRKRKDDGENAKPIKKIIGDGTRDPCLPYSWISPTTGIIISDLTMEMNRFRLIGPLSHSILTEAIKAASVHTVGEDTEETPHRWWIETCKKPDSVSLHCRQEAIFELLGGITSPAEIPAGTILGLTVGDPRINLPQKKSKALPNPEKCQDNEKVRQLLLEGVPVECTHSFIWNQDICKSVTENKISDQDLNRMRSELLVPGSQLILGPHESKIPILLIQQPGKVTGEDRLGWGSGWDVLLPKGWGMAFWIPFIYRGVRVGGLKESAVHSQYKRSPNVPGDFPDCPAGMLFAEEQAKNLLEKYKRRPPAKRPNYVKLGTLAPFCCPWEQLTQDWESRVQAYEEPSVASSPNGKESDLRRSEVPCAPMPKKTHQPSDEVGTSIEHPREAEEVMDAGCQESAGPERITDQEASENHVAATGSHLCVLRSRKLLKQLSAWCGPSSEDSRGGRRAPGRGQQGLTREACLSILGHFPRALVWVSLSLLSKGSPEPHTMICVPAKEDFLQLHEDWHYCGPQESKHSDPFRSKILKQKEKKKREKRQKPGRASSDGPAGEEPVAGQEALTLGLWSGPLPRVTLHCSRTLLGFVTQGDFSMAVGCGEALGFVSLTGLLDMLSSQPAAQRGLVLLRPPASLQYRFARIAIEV
Chain of UniProt P27815 (P27815 whole entry, looked up): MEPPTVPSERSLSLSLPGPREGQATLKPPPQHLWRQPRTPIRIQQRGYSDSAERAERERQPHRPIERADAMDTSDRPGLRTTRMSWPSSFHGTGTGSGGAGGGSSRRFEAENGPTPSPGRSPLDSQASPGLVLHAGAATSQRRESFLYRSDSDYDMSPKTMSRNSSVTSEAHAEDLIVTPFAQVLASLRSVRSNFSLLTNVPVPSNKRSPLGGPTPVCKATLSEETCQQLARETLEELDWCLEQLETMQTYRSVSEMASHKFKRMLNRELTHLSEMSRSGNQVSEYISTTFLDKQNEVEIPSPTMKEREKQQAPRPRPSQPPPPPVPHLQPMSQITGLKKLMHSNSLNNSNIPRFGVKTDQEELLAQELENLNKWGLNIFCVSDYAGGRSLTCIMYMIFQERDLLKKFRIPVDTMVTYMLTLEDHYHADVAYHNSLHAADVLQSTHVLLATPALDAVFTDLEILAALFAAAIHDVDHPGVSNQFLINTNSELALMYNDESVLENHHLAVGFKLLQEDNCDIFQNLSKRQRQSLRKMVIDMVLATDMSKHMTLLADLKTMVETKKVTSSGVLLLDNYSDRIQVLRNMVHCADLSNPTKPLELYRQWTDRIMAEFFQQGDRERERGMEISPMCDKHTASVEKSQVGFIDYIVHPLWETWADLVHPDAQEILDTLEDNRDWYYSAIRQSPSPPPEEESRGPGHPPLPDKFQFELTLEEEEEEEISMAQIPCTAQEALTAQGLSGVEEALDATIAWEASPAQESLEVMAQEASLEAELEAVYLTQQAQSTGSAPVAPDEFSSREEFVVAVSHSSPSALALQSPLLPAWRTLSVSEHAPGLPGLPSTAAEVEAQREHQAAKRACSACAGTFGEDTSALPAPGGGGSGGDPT
Chain of UniProt O14974 (O14974 whole entry, looked up): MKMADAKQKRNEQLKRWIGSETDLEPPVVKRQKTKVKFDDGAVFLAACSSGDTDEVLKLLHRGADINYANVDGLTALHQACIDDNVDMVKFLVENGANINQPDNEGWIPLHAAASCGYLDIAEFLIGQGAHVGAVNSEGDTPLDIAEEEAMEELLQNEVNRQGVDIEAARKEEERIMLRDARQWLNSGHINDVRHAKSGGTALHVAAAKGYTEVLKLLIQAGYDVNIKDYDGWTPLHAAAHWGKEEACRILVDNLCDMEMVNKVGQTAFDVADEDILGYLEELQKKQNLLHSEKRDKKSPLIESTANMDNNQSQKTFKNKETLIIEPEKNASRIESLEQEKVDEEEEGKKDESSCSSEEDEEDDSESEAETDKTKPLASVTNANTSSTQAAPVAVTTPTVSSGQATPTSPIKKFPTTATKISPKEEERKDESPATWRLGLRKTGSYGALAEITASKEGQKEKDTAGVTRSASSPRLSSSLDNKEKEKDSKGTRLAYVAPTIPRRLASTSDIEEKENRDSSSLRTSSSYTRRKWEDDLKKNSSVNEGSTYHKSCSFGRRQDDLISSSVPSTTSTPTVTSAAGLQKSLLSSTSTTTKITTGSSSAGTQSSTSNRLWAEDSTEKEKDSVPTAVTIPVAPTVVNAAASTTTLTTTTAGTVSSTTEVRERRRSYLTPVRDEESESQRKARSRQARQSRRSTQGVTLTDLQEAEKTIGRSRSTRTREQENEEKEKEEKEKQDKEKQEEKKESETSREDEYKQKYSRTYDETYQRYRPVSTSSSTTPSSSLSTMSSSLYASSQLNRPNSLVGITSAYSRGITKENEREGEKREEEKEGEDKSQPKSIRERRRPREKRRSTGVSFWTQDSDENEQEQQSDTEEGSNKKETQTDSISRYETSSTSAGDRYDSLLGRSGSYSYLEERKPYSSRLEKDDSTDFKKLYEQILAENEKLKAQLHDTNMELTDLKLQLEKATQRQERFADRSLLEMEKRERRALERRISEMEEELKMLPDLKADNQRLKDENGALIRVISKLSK
Chain of UniProt Q86T03 (Q86T03 whole entry, looked up): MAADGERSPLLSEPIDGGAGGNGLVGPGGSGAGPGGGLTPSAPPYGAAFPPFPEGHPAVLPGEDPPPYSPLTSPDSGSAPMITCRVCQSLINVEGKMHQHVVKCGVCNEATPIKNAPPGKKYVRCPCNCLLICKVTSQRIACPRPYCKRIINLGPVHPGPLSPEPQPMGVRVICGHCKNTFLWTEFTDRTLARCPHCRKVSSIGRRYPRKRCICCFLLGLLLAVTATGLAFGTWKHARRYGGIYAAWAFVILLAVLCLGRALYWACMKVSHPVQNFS

What follows are targets tested with CC1=C(SC2=C1C(=N[C@H](C3=NN=C(N32)C)CC(=O)N)C4=CC=C(C=C4)Cl)C (assay: log2 fold change, soluble protein after heating vs DMSO (PISA); higher = thermal stabilisation; K562 cells, 10 uM, 30 min; active = over 0.2 and 3.5 SD of the protein, either way, in both replicates (recomputed)).
Method in brief: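 K562 cells at 2×10^6 cells/mL were exposed to 10 μM compound for 30 min, then aliquots were heated for 3 min across 48°C-58°C, pooled, and extracted in PBS containing 0.5% NP-40 at 4°C. The supernatant after 21,000xg for 90 min was taken as soluble protein and measured by TMTpro 16plex LC-MS/MS with channel sums equalised. Thermal stability is reported relative to control samples, with values from duplicates. Fold changes are given on a log2 scale.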
Target PPIL4 (UniProt Q8WUA2) has a log2 fold change of -0.022.
PHF5A (UniProt Q7RTV0) was tested, and the log2 fold change was -0.024.
For PPP6R1 (UniProt Q9UPN7), the log2 fold change was 0.002.
For POP1 (UniProt Q99575), the log2 fold change was -0.028.
PSMB4 (UniProt P28070) showed a log2 fold change of -0.037.
PRKCG (UniProt P05129) showed a log2 fold change of -0.025.
For PPIL2 (UniProt Q13356), the log2 fold change was 0.041.
Target PMM2 (UniProt O15305) has a log2 fold change of 0.046.
Target PLCB3 (UniProt Q01970) has a log2 fold change of -0.015.
PRG4 (UniProt Q92954) gave a log2 fold change of -0.044.
Target PSMC4 (UniProt P43686) has a log2 fold change of -0.117.
In the case of PSMC3 (UniProt P17980), the log2 fold change is reported as -0.083.
PCBP2 (UniProt F8VRH0) gave a log2 fold change of -0.18.
PBX2 (UniProt P40425) was tested, and the log2 fold change was 0.082.
In the case of PRKAR1B (UniProt P31321), the log2 fold change is reported as -0.026.
PRUNE1 (UniProt Q86TP1) was tested, and the log2 fold change was -0.002.
PSMD1 (UniProt Q99460) gave a log2 fold change of -0.087.
Target PIP4K2A (UniProt P48426) has a log2 fold change of 0.032.
PDE4A (UniProt P27815) was tested, and the log2 fold change was 0.128.
PPP1R12A (UniProt O14974) was tested, and the log2 fold change was 0.057.
With PIP4P1 isoform 2 (UniProt Q86T03) the log2 fold change was -0.106.
PIP4P2 (UniProt Q8N4L2) was tested, and the log2 fold change was 0.048.
With POLR1A (UniProt O95602) the log2 fold change was -0.043.
